This is part of a sample that, as a whole, favours compounds with a hit. Of some 83,000 tested, about 20% had one in any assay.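 Activity criterion: percent growth below 10, measured after cells in 96-well plates were exposed to a single compound concentration for 48 hours.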 A number with no mark means an inactive call. Calls of active or inactive are those of the source.
Columns and labels:
Assay in all cases: NCI-60 one-dose screen, 48 h (100 = growth as untreated, 0 = no growth, -100 = all killed)
Details in all cases: 10 µM unless noted
[1] = test system: T-47D breast
[2] = test system: BT-549 breast
[3] = test system: MDA-MB-435 melanoma
[4] = test system: SW-620 colon
[5] = test system: MCF7 breast
[6] = test system: HCT-116 colon
[7] = test system: HCC-2998 colon
[8] = test system: KM12 colon

Row | Structure (SMILES) | growth [1] | growth [2] | growth [3] | growth [4] | growth [5] | growth [6] | growth [7] | growth [8]
1 | COc1ccc(C2CC(c3cc(OC)c(OC)c(OC)c3)=NN2C(C)=O)cc1OCC(=O)Nc1nc2ccc(C(F)(F)F)cc2s1 (stereo not given) | 67.5% | 47.5% | 69.5% | 84.7% | 65% | 30.5% | 92.3% | 
2 | C[C@@H]1C[C@H]2C(=O)O[C@@H](C)[C@H](NC(=O)[C@H](Cc3cc(F)cc(F)c3)NC(=O)Nc3ccc(C4CC4)cc3F)C(=O)N3CCC[C@H]3C(=O)N3CCCC[C@H]3C(=O)N[C@@H](C)C(=O)N2C1 | 5.43% (active) | -1.76% (active) | 3.38% (active) | 27.7% | 12.7% | -4.75% (active) | -10.3% (active) | 
3 | C=C(C)[C@@H]1CC[C@]2(COCCC#N)CC[C@]3(C)[C@H](CC[C@@H]4[C@@](C)(CCCNCCC#N)[C@H](C(=C)C)CC[C@]43C)[C@@H]12 | 23.4% [100 µM] | 41% [100 µM] | 1.59% [100 µM] (active) | -38.3% [100 µM] (active) | 9.79% [100 µM] (active) | -53.8% [100 µM] (active) | 12.9% [100 µM] | 27.4% [100 µM]
4 | C=C(C)[C@@H]1CC[C@]2(C)[C@H](CC[C@@H]3[C@@H]([C@@](C)(O)CCC=C(C)C)CC[C@]32C)[C@@]1(C)CCC(=O)N1CCN(C)CC1 | -42.9% [100 µM] (active) | -84% [100 µM] (active) | -82.6% [100 µM] (active) | -75% [100 µM] (active) | -65.9% [100 µM] (active) | -85.7% [100 µM] (active) | -91.9% [100 µM] (active) | -83% [100 µM] (active)
5 | O=c1cc(-c2ccccc2)oc2c(O)c(O)ccc12 | 68.2% | 67.4% | 68.8% | 58% | 60.9% | 39% | 74.8% | 65.3%
6 | O=C(N=c1n(-c2ccccc2)nc2n1CCN2C1=NCCN1C(=O)c1ccc(Cl)cc1)c1ccc(Cl)cc1 | 50.1% | 59.6% | 70.5% | 68.3% | 46% | 39.1% | 85.8% | 
7 | Nc1nc(SCc2cccc([N+](=O)[O-])c2)c2[nH]cnc2n1 | 92.4% | 103% | 104% | 107% | 88% | 101% | 112% | 
8 | N#Cc1c(N2CCOCC2)nc(=S)[nH]c1-c1ccco1 | 18.9% | 60.4% | 86.3% | 83.8% | 26.7% | 82.4% | -21% (active) | 65.3%
9 | COc1ccc(CC(C#N)c2ccc(Cl)cc2)cc1 (stereo not given) | 98.2% | 74.9% | 0.297% (active) | 49% | 75% | 72.4% | 61.6% | 
10 | Cc1ccc(NC(=O)N[C@@H](Cc2cc(F)cc(F)c2)C(=O)N[C@@H]2C(=O)N3CCC[C@H]3C(=O)N3CCCC[C@H]3C(=O)N[C@@H](C)C(=O)N3C[C@H](C)C[C@H]3C(=O)O[C@H]2C)cc1 | 19.7% | 19.6% | 18.5% | 35.6% | 23.1% | 11.2% | 24.6% | 
11 | COc1ccc2nc3c(cc2c1)C(=O)CC(c1ccccc1)C3 (stereo not given) | 75% | 51.7% | -67.7% (active) | 17.8% | 56.2% | 11.1% | 91.3% | 10.8%
12 | C=C(C)[C@@H]1CC[C@]2(C(=O)NCCCN)CC[C@]3(C)[C@H](CC[C@@H]4[C@@]5(C)CC[C@H](O)C(C)(C)[C@@H]5CC[C@]43C)[C@@H]12 | -12.8% [100 µM] (active) | -2.14% [100 µM] (active) | -32.4% [100 µM] (active) | -36.2% [100 µM] (active) | -8.46% [100 µM] (active) | 1.97% [100 µM] (active) | -23.4% [100 µM] (active) | -25.3% [100 µM] (active)
13 | Ic1ccc2[nH]cc(SSc3c[nH]c4ccc(I)cc34)c2c1 | 26.7% | 31.5% | 24.3% | 39.4% | -29.4% (active) | 10.1% | 4.84% (active) | 
14 | ClC1=C(Cl)C(Cl)=C(Cl)C1=Cc1ccccc1 | -26.4% (active) | -82.1% (active) | -54% (active) | -56.2% (active) | -29.3% (active) | -99% (active) | -82.8% (active) | 
15 | CCN1c2ccccc2C(Cl)(c2ccc(N(C)C)cc2)c2ccccc21 | 54.9% | 62.1% | 23.3% | 12.2% | 76.2% | 17.5% | 78% | 21.9%
16 | CCCCCCCCCN(CCCCCCCCC)C(C)C(=O)c1ccc2cc(Br)c3ccccc3c2c1 (stereo not given) | 79.8% | 101% | 76.5% | 67% | 97.7% | 73.5% | 47.7% | 81.4%

Row | Structure (SMILES) | growth [1] | growth [2] | growth [3] | growth [4] | growth [5] | growth [6] | growth [7] | growth [8]
17 | CC(C)CSc1ncnc2nc[nH]c12 | 85.7% | 104% | 104% | 104% | 97.1% | 109% | 101% | 106%
18 | Cc1ccc(S(=O)(=O)Oc2ccc([N+](=O)[O-])cc2[N+](=O)[O-])cc1 | 94.5% | -8.38% (active) | 25.2% | 18.4% | 70.7% | 5.12% (active) | 99.8% | 102%
19 | CCOC(=O)COc1ccc2c(c1)O/C(=C\c1ccc(O)cc1)C2=O | 99.9% | 101% | 102% | 104% | 105% | 105% | 111% | 
20 | Brc1ccc(-c2nnc3c4[nH]ccc4ncn23)cc1 | 57.6% | 94.3% | 97.8% | 94% | 75.8% | 86.4% | 96.6% | 
21 | CCOC(=O)C(c1ccccc1)N1C(=O)c2ccccc2C1=O (stereo not given) | 97.3% | 90.3% | 93.1% | 97.4% | 91.4% | 98.5% | 98.4% | 
22 | CC1(C)C(=NO)C(C)(C)C1=NO | 121% | 116% | 92.2% | 100% | 106% | 103% | 98% | 
23 | C=C1C(=O)O[C@H]2[C@H]1CC/C(COC(=O)NCc1ccc(Cn3c(=O)sn(-c4ccc(Cl)cc4)c3=O)cc1)=C\CC[C@@]1(C)O[C@@H]21 | 47.5% | 66.1% | 82.9% | 6.67% (active) | 33.1% | 22.1% | 107% | 
24 | CC1=CC[C@@H]2C(C)(C)C(=O)CC[C@@]2(C)[C@@H]1COc1ccc2ccc(=O)oc2c1 | 6.17% (active) | 55.9% | 80.5% | 101% | 87.8% | 79.5% | 83.6% | 
25 | CC1(C)CC[C@]23CC[C@]4(C)[C@H](CC[C@@H]5[C@@]6(C)C/C(=C/c7cccnc7)C(=O)C(C)(C)[C@@H]6CC[C@]54C)[C@H]2[C@H]1OC3=O | 23.5% [100 µM] | 31.7% [100 µM] | 36% [100 µM] | 32.9% [100 µM] | 21.7% [100 µM] | 15.6% [100 µM] |  | 
26 | CC(C)(C)c1cc(C(=O)Nc2cc3ccccc3cc2C(=O)NCCN)cc(C(C)(C)C)c1 | -69% (active) | 82.2% | -88.3% (active) | -66.4% (active) | -85.6% (active) | -91.8% (active) | -86.5% (active) | 
27 | O=C1NC(=O)c2cc([N+](=O)[O-])cc3cccc1c23 | 96.1% | 96% | 100% | 98.2% | 90% | 107% | 107% | 
28 | COc1cc2c(cc1OCCCN1CCN(CCCOc3cc4c(cc3OC)C(=O)N3C[C@H](F)C[C@H]3C=N4)CC1)N=C[C@@H]1C[C@@H](F)CN1C2=O | 13.4% | -68.5% (active) | -24.9% (active) | -19.1% (active) | 6.75% (active) | 8.44% (active) | -13.1% (active) | -20% (active)
29 | Cc1cccc(C[C@H](NC(=O)Nc2ccc(Cl)cc2F)C(=O)N[C@@H]2C(=O)N3C[C@H](O)C[C@H]3C(=O)N3CCN(C)C[C@H]3C(=O)N[C@@H](C)C(=O)N3C[C@H](C)C[C@H]3C(=O)O[C@H]2C)c1 | 21.5% | 17.2% | 22.1% | 42.4% | 23% | 9.83% (active) | 34.5% | 40.5%
30 | CNc1cc(C(=O)O)nc(NC)n1 | 102% | 88.7% | 95.6% | 98.1% | 99.4% | 104% | 94.7% | 102%
31 | Clc1ccc2nc(-c3ccc(-c4ccc(/C=N/NC5=NCCN5)cc4)s3)cn2c1 | 92.6% | 91.6% | 101% | 29.7% | 79.4% | 86.8% | 109% | 103%

Source: PubChem BioAssay (NCI)
